From the supplement of paper PMC11732987, “Enantioselective OTUD7B fragment discovery through chemoproteomics screening and high-throughput optimisation” (Communications Chemistry, 2025)

Assays:
Assay in all cases: log2 ratio of Biotin-Ahx-Ub-VS probe labelling (fragment/DMSO); higher = less target engagement (more negative = stronger competition), active = hit call of the paper (q ≤ 0.05, log2 ratio ≤ -1)
Settings in all cases: compound concentration: 200 uM; treatment time: 3 h
ALG13 = target: T1, ALG13 (UniProt Q9NP73)
T1 sequence (whole entry): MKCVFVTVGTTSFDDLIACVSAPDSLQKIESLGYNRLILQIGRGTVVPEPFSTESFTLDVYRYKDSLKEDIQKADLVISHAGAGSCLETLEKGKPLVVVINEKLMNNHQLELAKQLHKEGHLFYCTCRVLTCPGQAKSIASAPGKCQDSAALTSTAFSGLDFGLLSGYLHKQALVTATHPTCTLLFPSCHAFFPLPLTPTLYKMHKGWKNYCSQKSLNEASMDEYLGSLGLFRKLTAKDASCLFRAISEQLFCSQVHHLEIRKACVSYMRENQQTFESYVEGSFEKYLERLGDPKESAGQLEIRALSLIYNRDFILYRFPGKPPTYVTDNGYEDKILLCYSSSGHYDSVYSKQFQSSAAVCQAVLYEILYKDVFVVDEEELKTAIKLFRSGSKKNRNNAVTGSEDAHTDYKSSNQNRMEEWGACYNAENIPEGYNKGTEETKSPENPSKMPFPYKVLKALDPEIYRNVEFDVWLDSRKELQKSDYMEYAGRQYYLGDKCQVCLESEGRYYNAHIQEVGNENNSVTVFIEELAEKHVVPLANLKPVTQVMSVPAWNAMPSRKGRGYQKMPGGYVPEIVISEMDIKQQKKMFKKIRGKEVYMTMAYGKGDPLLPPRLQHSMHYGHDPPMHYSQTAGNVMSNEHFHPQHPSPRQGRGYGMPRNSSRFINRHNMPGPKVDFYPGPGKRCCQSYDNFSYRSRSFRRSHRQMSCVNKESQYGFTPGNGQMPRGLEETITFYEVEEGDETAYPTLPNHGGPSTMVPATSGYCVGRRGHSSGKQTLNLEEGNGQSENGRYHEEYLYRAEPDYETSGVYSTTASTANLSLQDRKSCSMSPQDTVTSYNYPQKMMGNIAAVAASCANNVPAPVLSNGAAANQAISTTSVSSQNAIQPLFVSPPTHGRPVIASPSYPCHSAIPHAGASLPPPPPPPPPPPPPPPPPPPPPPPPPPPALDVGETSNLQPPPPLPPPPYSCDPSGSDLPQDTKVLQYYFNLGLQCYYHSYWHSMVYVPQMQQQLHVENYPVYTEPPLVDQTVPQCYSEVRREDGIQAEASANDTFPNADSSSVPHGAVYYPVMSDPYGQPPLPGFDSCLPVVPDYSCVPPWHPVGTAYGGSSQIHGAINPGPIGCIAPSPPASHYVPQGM
Outline: (§1)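 Fragment (200 µM) or vehicle was incubated for 3 h with triplicate HEK293T lysate samples of 495 µg, which were then treated with Biotin-Ahx-Ub-VS at 0.5 µM final for 1 h. Labelled DUBs were enriched on NeutrAvidin, digested with LysC and trypsin, and analysed by diaPASEF LC-MS/MS. Values are average log2 fragment/vehicle ratios from an unpaired t-test on global-median-normalised Spectronaut label-free quantities, using proteins with ≥2 unique peptides.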

ATXN3 = ATXN3 (UniProt P54252)
Outline: as §1

BAP1 = target: T2, BAP1 (UniProt Q92560)
T2 sequence (whole entry): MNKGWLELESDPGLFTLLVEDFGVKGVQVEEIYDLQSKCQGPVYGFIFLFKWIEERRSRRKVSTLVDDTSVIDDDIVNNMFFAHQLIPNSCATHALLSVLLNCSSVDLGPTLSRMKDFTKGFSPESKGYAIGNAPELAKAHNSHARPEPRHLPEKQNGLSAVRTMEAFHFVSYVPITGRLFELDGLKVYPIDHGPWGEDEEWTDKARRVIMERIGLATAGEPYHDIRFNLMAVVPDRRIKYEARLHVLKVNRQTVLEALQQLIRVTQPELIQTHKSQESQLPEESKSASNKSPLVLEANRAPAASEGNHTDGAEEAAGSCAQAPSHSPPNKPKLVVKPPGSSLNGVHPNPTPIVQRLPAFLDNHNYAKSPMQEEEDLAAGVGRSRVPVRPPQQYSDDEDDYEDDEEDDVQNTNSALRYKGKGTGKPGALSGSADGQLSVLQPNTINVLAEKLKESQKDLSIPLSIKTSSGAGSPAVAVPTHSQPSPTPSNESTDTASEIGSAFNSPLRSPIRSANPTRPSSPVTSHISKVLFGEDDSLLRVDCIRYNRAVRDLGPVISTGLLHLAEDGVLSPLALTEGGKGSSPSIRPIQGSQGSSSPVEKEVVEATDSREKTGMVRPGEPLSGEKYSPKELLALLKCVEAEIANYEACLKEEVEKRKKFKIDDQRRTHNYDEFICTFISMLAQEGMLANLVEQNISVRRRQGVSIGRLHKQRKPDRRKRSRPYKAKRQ
Outline: as §1

EIF3F = EIF3F (UniProt O00303)
Outline: as §1

EIF3H = EIF3H (UniProt O15372)
Outline: as §1

FAM105A = target: T3, FAM105A (UniProt Q9NUU6)
T3 sequence (whole entry): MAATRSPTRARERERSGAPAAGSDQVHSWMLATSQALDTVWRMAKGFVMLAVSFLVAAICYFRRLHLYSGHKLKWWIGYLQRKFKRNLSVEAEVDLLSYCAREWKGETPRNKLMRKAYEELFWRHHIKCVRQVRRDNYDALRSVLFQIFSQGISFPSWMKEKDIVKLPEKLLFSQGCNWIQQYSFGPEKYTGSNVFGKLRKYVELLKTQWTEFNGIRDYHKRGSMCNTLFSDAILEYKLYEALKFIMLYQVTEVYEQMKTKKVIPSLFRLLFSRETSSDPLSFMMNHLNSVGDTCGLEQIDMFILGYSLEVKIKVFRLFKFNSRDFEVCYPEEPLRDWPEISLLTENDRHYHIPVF
Outline: as §1

OTUB1 = OTUB1 (UniProt Q96FW1)
Outline: as §1

OTUD4 = target: T4, OTUD4 (UniProt Q01804)
T4 sequence (whole entry): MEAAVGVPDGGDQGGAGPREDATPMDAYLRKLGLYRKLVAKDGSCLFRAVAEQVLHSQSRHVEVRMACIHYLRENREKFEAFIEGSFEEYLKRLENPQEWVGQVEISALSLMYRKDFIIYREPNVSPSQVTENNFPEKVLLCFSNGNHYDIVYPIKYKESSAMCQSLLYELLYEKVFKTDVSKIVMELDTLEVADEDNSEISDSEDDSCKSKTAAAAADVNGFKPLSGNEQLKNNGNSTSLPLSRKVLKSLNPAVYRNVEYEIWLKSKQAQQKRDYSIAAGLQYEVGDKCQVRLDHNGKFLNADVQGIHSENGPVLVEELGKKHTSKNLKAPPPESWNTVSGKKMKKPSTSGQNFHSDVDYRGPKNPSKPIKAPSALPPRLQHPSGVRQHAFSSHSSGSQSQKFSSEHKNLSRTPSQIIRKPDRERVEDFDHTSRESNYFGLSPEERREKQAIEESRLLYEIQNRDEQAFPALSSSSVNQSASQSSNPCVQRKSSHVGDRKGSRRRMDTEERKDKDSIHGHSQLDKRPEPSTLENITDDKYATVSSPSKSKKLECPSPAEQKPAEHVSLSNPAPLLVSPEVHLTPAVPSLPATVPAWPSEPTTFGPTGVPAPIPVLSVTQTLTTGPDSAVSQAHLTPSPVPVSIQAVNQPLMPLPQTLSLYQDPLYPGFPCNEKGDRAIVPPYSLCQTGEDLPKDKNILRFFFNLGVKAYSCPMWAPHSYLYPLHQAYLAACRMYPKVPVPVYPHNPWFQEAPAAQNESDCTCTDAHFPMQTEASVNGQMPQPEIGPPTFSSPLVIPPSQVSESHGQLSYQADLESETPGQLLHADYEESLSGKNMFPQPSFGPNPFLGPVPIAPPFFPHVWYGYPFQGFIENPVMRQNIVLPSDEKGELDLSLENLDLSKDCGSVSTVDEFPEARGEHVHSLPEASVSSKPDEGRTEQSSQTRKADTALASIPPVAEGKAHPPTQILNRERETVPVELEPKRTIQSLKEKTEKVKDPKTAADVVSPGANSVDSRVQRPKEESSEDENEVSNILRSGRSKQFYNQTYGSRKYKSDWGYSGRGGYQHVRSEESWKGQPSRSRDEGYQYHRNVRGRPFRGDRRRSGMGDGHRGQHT
Outline: as §1

OTUD5 = target: T5, OTUD5 (UniProt Q96G74)
T5 sequence (whole entry): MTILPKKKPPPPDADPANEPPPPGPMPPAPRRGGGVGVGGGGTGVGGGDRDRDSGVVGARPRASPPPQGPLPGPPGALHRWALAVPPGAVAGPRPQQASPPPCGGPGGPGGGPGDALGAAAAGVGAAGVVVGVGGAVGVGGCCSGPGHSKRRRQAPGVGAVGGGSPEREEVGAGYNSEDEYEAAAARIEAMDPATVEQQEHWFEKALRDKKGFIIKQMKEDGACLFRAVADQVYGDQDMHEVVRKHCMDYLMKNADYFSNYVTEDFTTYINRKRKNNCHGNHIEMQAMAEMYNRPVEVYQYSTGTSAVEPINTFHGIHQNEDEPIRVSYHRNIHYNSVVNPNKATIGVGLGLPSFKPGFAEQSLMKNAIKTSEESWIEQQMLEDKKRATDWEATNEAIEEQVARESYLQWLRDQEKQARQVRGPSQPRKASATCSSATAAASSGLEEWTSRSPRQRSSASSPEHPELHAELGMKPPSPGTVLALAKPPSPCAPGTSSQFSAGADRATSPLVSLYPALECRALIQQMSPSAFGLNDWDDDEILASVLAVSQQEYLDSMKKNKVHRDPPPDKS
Outline: as §1

Measured: log2 ratio of Biotin-Ahx-Ub-VS probe labelling

Sequence of EIF3F (O00303 whole entry): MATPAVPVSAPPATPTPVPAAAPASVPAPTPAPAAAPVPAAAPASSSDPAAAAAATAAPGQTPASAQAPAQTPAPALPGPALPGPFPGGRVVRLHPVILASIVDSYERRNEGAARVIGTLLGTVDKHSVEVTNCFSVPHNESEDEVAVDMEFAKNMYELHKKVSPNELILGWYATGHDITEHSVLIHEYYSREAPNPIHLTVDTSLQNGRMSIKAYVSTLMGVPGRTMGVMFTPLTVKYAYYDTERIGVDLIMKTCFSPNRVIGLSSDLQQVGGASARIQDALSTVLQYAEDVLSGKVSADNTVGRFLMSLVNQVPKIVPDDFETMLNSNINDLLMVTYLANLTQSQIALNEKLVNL
Sequence of OTUB1 (Q96FW1 whole entry): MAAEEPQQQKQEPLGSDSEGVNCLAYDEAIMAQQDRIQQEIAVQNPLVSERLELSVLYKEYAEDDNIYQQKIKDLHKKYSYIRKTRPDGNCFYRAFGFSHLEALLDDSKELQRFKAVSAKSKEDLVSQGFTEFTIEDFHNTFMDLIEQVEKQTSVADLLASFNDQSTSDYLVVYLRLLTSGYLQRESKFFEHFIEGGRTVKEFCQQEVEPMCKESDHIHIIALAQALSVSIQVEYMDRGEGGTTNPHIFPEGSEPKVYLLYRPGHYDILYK
Sequence of EIF3H (O15372 whole entry): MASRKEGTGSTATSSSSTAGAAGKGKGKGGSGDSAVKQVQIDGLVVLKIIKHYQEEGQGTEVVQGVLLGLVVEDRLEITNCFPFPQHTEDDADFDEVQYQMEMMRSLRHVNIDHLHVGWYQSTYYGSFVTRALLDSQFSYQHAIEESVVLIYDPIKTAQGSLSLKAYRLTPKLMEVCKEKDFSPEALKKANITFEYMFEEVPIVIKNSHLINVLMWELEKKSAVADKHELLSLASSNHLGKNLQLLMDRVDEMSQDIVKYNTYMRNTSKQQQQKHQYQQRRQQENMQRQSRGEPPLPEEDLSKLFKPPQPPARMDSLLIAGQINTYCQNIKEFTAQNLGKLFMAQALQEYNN
Sequence of ATXN3 (P54252 whole entry): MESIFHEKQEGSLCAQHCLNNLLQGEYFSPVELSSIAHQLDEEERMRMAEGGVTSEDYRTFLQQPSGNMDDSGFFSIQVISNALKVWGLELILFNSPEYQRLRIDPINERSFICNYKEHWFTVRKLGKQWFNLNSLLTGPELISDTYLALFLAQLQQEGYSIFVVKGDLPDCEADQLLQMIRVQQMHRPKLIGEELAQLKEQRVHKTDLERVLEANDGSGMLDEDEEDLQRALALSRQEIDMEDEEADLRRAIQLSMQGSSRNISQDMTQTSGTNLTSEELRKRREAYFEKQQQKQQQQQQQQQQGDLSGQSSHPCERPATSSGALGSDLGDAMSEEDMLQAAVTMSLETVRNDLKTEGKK

O=C(CCl)N1CCc2nc[nH]c2C1c1ccc(Cl)cc1 (centres undefined)
active: BAP1 -1.65 | OTUD5 -1.26
inactive: ALG13 -0.0235 | ATXN3 -0.508 | EIF3F -0.277 | EIF3H 0.263 | FAM105A 0.102 | OTUB1 0.00111 | OTUD4 -0.508
